Rows were chosen to be rich in hits. Some 28% of all compounds tested hit in one or more screens of this group.
CYP2C19 inhib = human CYP2C19 inhibition | P33261 | CYP2C19 Supersomes, luciferin-H EGE luminescence, 30 min | inhibition, % at 5 µM | 21% of 96,000 active;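 active = CYP2C19 inhibition above a set limit at 5 µM in the primary screen, cut at about 50% in these data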;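 note: plate controls were negative control wells for no effect and 2.5 mM tranylcypromine positive control for full effect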
Target sequence (P33261 whole entry, looked up): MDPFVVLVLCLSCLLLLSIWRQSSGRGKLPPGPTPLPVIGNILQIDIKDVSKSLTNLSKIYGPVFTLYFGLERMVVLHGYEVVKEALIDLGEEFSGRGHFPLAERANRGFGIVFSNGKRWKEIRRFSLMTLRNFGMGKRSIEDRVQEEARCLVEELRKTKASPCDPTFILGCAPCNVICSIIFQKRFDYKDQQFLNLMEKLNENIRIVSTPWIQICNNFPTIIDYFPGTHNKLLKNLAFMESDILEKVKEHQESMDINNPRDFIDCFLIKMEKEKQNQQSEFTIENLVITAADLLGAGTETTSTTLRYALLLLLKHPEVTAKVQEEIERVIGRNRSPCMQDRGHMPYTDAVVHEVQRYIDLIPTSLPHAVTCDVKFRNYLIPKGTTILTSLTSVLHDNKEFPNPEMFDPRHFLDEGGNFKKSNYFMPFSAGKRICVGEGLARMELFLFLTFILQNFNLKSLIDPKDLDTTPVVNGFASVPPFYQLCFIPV
CYP2C19 act = cytochrome P450 2C19 (human) activation; AID 1025; activation factor at 5 µM; 96,000 tested, under 10 active; P33261; recombinant CYP2C19, luciferin-H EGE luminescence; active compounds read high; 0 = fully inhibited enzyme, 1 = untreated enzyme;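 active = activation factor of at least 2 at 5 µM in the primary screen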;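 note: 0 = wells with 2.5 mM tranylcypromine and 1 = vehicle-only wells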
CD11b adhes enh = CD11b/CD18-fibrinogen binding enhancement; activation, % at 10 µM; P05107+P11215; 0.07% of 93,000 active; K562 CD11b/CD18 adhesion to fibrinogen, ATPlite luminescence; AID 1499;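 active = 10 µM primary screen giving 50% or more activity, confirmed by 40% or more on retest at that dose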
CD11b adhes inh = CD11b/CD18-fibrinogen binding inhibition | P05107+P11215 | K562 CD11b/CD18 adhesion to fibrinogen, ATPlite luminescence; Mn2+ added to activate the integrin | inhibition, % at 10 µM | 0.54% of 93,000 active | AID 1497;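 active = primary inhibition of 50% or more at 10 µM, then 40% or more on retest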
CYP2C9 activ = activators of human CYP2C9 | recombinant CYP2C9, luciferin-H conversion, luminescence; active compounds read high; factor 1 = untreated enzyme, 0 = blocked | activation factor at 5 µM | 1.4% of 96,000 active;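 active = activation factor of 2 or more for CYP2C9 at a 5 µM dose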;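 note: 0 = sulfaphenazole-blocked wells and 1 = vehicle-only wells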
CYP2C9 inh = inhibitors of human CYP2C9; inhibition, % at 5 µM; 20% of 96,000 active; AID 777; P11712; CYP2C9 Supersomes, luciferin-H conversion, luminescence;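 active = blocking of liver enzyme CYP2C9 beyond about 50% at 5 µM, limit read from the data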
Starred values were filed as active, the others as inactive; nt = no result shown.

SMILES	CYP2C19 inhib	CYP2C19 act	CD11b adhes enh	CD11b adhes inh	CYP2C9 activ	CYP2C9 inh
CC(C)(C)c1nc(CN2CCOCC2)ccc1O	60*	0.4	-2	-12	1.1	-6
Cc1cc(C(=O)CNCc2ccco2)c(C)n1-c1ccc(F)cc1	51*	0.5	0	-7	0.7	28
O=C(O)CCC(=O)N1CCN(c2cccc(Cl)c2)CC1	6	0.9	1	-12	1.2	-24
CC(=O)c1ccc(NC2OC(C)C(O)C(O)C2O)cc1 (stereo not drawn)	-4	1	nt	nt	1.1	-6
CCCCCCCCSc1nnc(CSc2nc3nc(C)cc(C)n3n2)o1	16	0.8	3	-15	0.8	21
Cc1ccc(C(=O)CSc2nnnn2C(C)C)c(C)c1	77*	0.2	4	-9	0.7	34
COC(=O)c1cccc(NC(=O)Cc2ccc(OC)cc2)c1C	92*	0.1	2	0	0.3	67*
CCOC(=O)c1nnc(-c2ccc(C)cc2)nc1Sc1cccc(Cl)c1	1	1	3	-4	1	2
COC(=O)c1cc(CNC(=O)c2cccc(Cl)c2)ccc1OC	nt	nt	-2	-11	nt	nt
Cc1ccc(C(=O)NCCc2csc(C)n2)cc1	13	0.9	0	13	0.5	53*
Cc1nc2ccccc2c(=O)n1/N=C/c1c(O)ccc2oc3c(c12)CCCC3	13	0.9	18	13	0.2	77*
CCN(CC(=O)NC(=O)NCc1ccco1)Cc1nc2ccccc2c(=O)[nH]1	68*	0.3	-1	-11	0.6	45
COc1ccc(CC(=O)Nc2nc(C)cs2)cc1OC	60*	0.4	1	-2	0.7	30
Cc1cc(C(=O)CSc2n[nH]c(N)n2)c(C)n1-c1cc(F)ccc1F	76*	0.2	0	-10	0.5	54*
COc1cccc(CN2C(=O)C3CCCN3c3ccc(S(=O)(=O)N4CCOCC4)cc32)c1 (stereo not drawn)	27	0.7	nt	nt	0.4	62*
CCc1ccc(OCc2nnc(SCC(=O)NCc3ccco3)o2)cc1	32	0.7	2	-49	1.1	-13
CCn1c(=O)cc(OCC(=O)N2CCCC2)c2ccccc21	-11	1.1	-2	-4	1.1	-7
O=C(NCc1cccnc1)c1cccc(S(=O)(=O)N2CCCCC2)c1	65*	0.4	-4	-4	0.6	38
Cc1ccc(C)c(NC(=O)CSc2ccc(-c3ccco3)nn2)c1	nt	nt	1	-5	nt	nt
Cc1cccc(OCCCSc2nc3ccc(C)cc3[nH]2)c1	86*	0.1	-8	101	0.2	78*
CCCN(CCC)C(=O)CC(c1ccccc1)c1cc(C)ccc1O (stereo not drawn)	25	0.7	-3	-5	0.5	53*
CSc1ccc(-c2nnn(Cc3ccc(Br)cc3)n2)cc1	75*	0.2	-3	21	0.7	30
Cc1ccc(/C=N/NC(=O)Cc2c[nH]c3ccccc23)c(C)c1	10	0.9	0	0	0.7	34
COc1cc(OC)c2c(C)c(Cl)c(=O)oc2c1	4	1	4	0	1.1	-10
Cc1ccc2[nH]c(=O)c(CN(Cc3cccs3)Cc3nnnn3CC3CCCO3)cc2c1 (stereo not drawn)	12	0.9	-1	4	1	0
SMILES	CYP2C19 inhib	CYP2C19 act	CD11b adhes enh	CD11b adhes inh	CYP2C9 activ	CYP2C9 inh
O=C(NCc1ccco1)c1cnn2c(C(F)(F)F)cc(-c3cccs3)nc12	34	0.7	0	-2	0.5	51*
CC(C)COc1ccc(C(=O)Nc2ccccc2[N+](=O)[O-])cc1	nt	nt	-3	-2	nt	nt
CC(=O)Nc1nonc1NC(=O)CSC1=NCCS1	11	0.9	-8	23	1	5
CCCCn1nc2cc(C(=O)NCc3ccc(OC(F)(F)F)cc3)ccc2c1OC	16	0.8	nt	nt	0.9	11
COc1cc(CC(=O)NCc2ccco2)cc(OC)c1OC	21	0.8	7	-2	1.1	-6
OC1CCN(C(c2ccc3ncccc3c2)c2nnnn2C2CCCCC2)CC1 (stereo not drawn)	-14	1.1	0	-11	1.1	-8
CCCC(=O)Nc1sc(C)c(C)c1C(=O)Nc1cccc(C)c1	15	0.8	nt	nt	0.9	10
COc1cc(CNC2CCCCCC2)cc(OC)c1O	-3	1	-6	-1	1	-4
CCCCNC(=O)c1c(N)n(/N=C/c2ccccn2)c2nc3ccccc3nc12	15	0.8	50	7	0.7	29
COc1ccc(S(=O)(=O)Nc2ccc(S(=O)(=O)N3CCCCC3)cc2)cc1C	58*	0.4	-2	28	0.1	88*
Cc1cc(C(=O)OCC(=O)N(C)C2CCS(=O)(=O)C2)c(C)n1-c1ccccc1 (stereo not drawn)	22	0.8	-2	-8	0.9	7
COc1cccc(NC(=O)Cn2c(SCC(=O)N3CCOCC3)nc3ccccc32)c1	71*	0.3	-2	-6	0.2	80*
COc1ccccc1Oc1nc(-c2ccccc2)cc(C)c1S(C)(=O)=O	10	0.9	11	2	0.9	12
O=S(=O)(Nc1ccc(F)cc1)c1ccc(NC(=S)Nc2ccccc2)cc1	57*	0.4	-3	20	0.1	86*
COC(=O)c1sccc1-c1ccc(C(=O)Nc2cccc(Cl)c2)o1	43	0.6	nt	nt	0.3	72*
O=S(=O)(c1cccc2nsnc12)N1CCOCC1	24	0.8	-1	6	1.4	-36
Cc1oc(-c2ccc(Cl)cc2)nc1CN1CCCC(C(=O)N2CCN(C(=O)c3ccco3)CC2)C1 (stereo not drawn)	55*	0.4	-5	64*	0.5	52*
COCCOC(=O)c1c(C)oc2ccc(OCC=C(C)C)cc12	20	0.8	0	23	0.9	14
O=S(=O)(Nc1ccc(N2CCCCC2)cc1)c1cccc2cccnc12	8	0.9	-1	-19	1.1	-6
CC1CCN(S(=O)(=O)c2cccc(C(=O)NCc3cccs3)c2)CC1	15	0.9	1	0	0.7	28
CCCOc1ccc(C(=O)Nn2c(C)nc3ccccc3c2=O)cc1	3	1	1	0	0.5	46
O=C(NCC1COc2ccccc2O1)C1CCCN(S(=O)(=O)c2cccc3nsnc23)C1 (stereo not drawn)	54*	0.5	nt	nt	0.4	61*
O=c1c2nnn(Cc3ccccc3)c2ncn1C/C=C/c1ccccc1	9	0.9	2	-18	0.9	11

Screens deposited in PubChem BioAssay by Sanford-Burnham Center for Chemical Genomics.
